The structures appear in SMILES notation. Values joined by “and” are separate entries in the source; they are usually repeats but may differ in a detail not shown here. Identical values can stand only once. Results filed as inconclusive are left out. The source holds several records for some structures; these can differ, active in one and inactive in another. Active and inactive are the calls of the source. Calls follow the shape of the dose curve; as a rule, active = well fitted curve in the direction sought with a large enough effect in the repeat runs; inconclusive = weak or mixed curves; inactive = no such curve, though single readings can be large; an effect the other way counts as inactive or inconclusive.

Test [1] can be described thus: qHTS RealTime-Glo MT Cell Viability Assay in HepG2 cells - 8 hour (AID 1224873). Also: nearly all actives have a fitted effect of over 55% in size. Also: potency is read from the fitted curve at half-maximal effect. Put shortly:
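HepG2 cells (600/well) mixed with RealTime-Glo MT reagent, settled 5 h at 37 C/5% CO2 before compound addition. Nonlytic NanoLuc luminescence from viable-cell prosubstrate reduction read repeatedly during 40 h treatment at 37 C.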

Test [2] is described as follows: qHTS RealTime-Glo MT Cell Viability Assay in HEK293 cells - 40 hour (AID 1224874). Also: nearly all actives have a fitted effect of over 50% in size. Also: potency is read from the fitted curve at half-maximal effect. The note with it: RealTime-Glo luminescence; max response: stronger effect = lower value. The method in brief:
(§1)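 Kinetic, non-lysing viability readout. Seed HEK293 (600/well) with reagent, incubate 5 h at 37 C/5% CO2, pin 23 nL compound in DMSO, incubate at 37 C, read luminescence at 0, 8, 16, 24, 32, 40 h.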

A short description of test [3]: A CellTox Green Cytotoxicity Assay to monitor cytotoxicity in HepG2 cells - 16 hour (AID 1224876). Also: nearly all actives have a fitted effect of over 45% in size. Also: potency is read from the fitted curve at half-maximal effect. Put shortly: (§2)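 Cytotoxicity was tracked as dead-cell DNA fluorescence in HepG2 cells treated with test compounds at 37 C; each time-point value comes from one kinetic series spanning 0, 8, 16, 24, 32 and 40 h.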
Test [4] in a line: qHTS RealTime-Glo MT Cell Viability Assay in HepG2 cells - 32 hour (AID 1224877). Also: nearly all actives have a fitted effect of over 55% in size. Also: potency is read from the fitted curve at half-maximal effect. Put shortly:
(§3)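 Compound treatment began 5 h after plating HepG2 cells (600/well) with NanoLuc luciferase and prosubstrate. Plates stayed at 37 C for 40 h; luminescence was captured at six time points, 0 h through 40 h.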

Test [5] is described as follows: A CellTox Green Cytotoxicity Assay to monitor cytotoxicity in HepG2 cells - 24 hour (AID 1224878). Also: nearly all actives have a fitted effect of over 45% in size. Also: potency is read from the fitted curve at half-maximal effect. Put shortly:
as §2

Test [6] in a line: A CellTox Green Cytotoxicity Assay to monitor cytotoxicity in HepG2 cells - 40 hour (AID 1224879). Also: nearly all actives have a fitted effect of over 40% in size. Also: potency is read from the fitted curve at half-maximal effect. The method in brief:
as §2

Test [7] in a line: qHTS RealTime-Glo MT Cell Viability Assay in HEK293 cells - 0 hour (AID 1224880). Also: top concentration of the series differs between compounds; nearly all actives have a fitted effect of over 45% in size. Put shortly:
as §1

Test [8] in a line: A CellTox Green Cytotoxicity Assay to monitor cytotoxicity in HEK293 cells - 32 hour (AID 1224881). Also: nearly all actives have a fitted effect of over 40% in size. Also: potency is read from the fitted curve at half-maximal effect. The method in brief: (§4)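 Real-time, in one plate: 600 HEK293 cells/well with dead-cell DNA dye, pinned compound after 5 h, 37 C incubation over 40 h; viable cells give no appreciable fluorescence.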
Test [9] in a line: A CellTox Green Cytotoxicity Assay to monitor cytotoxicity in HepG2 cells - 32 hour (AID 1224883). Also: nearly all actives have a fitted effect of over 50% in size. Also: potency is read from the fitted curve at half-maximal effect. Put shortly:
as §2

The nature of test [10]: A CellTox Green Cytotoxicity Assay to monitor cytotoxicity in HEK293 cells - 8 hour (AID 1224884). Also: nearly all actives have a fitted effect of over 35% in size. Also: potency is read from the fitted curve at half-maximal effect. Put shortly: as §4
Test [11] can be described thus: qHTS RealTime-Glo MT Cell Viability Assay in HepG2 cells - 16 hour (AID 1224885). Also: nearly all actives have a fitted effect of over 50% in size. Also: potency is read from the fitted curve at half-maximal effect. Put shortly:
as §3

A short description of test [12]: qHTS RealTime-Glo MT Cell Viability Assay in HEK293 cells - 24 hour (AID 1224886). Also: nearly all actives have a fitted effect of over 50% in size. Also: potency is read from the fitted curve at half-maximal effect. Put shortly: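 Quantitative high-throughput screen of the Tox21 10K library in HEK293: cells and RealTime-Glo reagents plated together, compound added at 5 h, luminescence monitored through 40 h at 37 C.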
The nature of test [13]: qHTS RealTime-Glo MT Cell Viability Assay in HEK293 cells - 8 hour (AID 1224887). Also: nearly all actives have a fitted effect of over 50% in size. Also: potency is read from the fitted curve at half-maximal effect. Put shortly: as §1
The nature of test [14]: qHTS RealTime-Glo MT Cell Viability Assay in HepG2 cells - 0 hour (AID 1224889). Also: nearly all actives have a fitted effect of over 50% in size. The method in brief: as §3
A short description of test [15]: A CellTox Green Cytotoxicity Assay to monitor cytotoxicity in HepG2 cells - 8 hour (AID 1224890). Also: nearly all actives have a fitted effect of over 45% in size. Also: potency is read from the fitted curve at half-maximal effect. The method in brief: as §2
Test [16] is described as follows: qHTS assay to identify small molecule antagonists of the estrogen receptor alpha (ER-alpha) signaling pathway using the BG1 cell line in the presence of 0.1 nM 17-beta-estradiol - cell viability counter screen (AID 1259241). Also: nearly all actives have a fitted effect of over 40% in size. Also: potency is read from the fitted curve at half-maximal effect. Put shortly:
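Following 5 days in phenol red-free medium with charcoal-stripped serum, VM7Luc4E2 cells received test compounds alongside 0.1 nM 17beta-estradiol (final) at 37C for 22 hr. Live cells were then quantified via protease-substrate fluorescence.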

A short description of test [17]: qHTS assay to identify small molecule antagonists of the androgen receptor (AR) signaling pathway using the MDA cell line in the presence of 0.5 nM R1881 - cell viability counter screen (AID 1259242). Also: nearly all actives have a fitted effect of over 45% in size. Put shortly: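 Cells seeded at 3,000/well and allowed 5 hr at 37C, 0% CO2 before compound transfer and R1881 (0.5 nM final) addition; 16 hr later, live-cell protease fluorescence indicated cytotoxicity.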

The nature of test [18]: A CellTox Green Cytotoxicity Assay to monitor cytotoxicity in HEK293 cells - 24 hour (AID 1224875). Also: nearly all actives have a fitted effect of over 45% in size. Also: potency is read from the fitted curve at half-maximal effect. Put shortly: as §4
The nature of test [19]: A CellTox Green Cytotoxicity Assay to monitor cytotoxicity in HEK293 cells - 16 hour (AID 1224888). Also: nearly all actives have a fitted effect of over 35% in size. Put shortly: as §4
Test [20] can be described thus: A CellTox Green Cytotoxicity Assay to monitor cytotoxicity in HepG2 cells - 0 hour (AID 1224882). Also: nearly all actives have a fitted effect of over 35% in size. Put shortly:
as §2
% is scaled to controls: 0 for no effect and ±100 for the full control effect.

Regarding `COC(=O)c1cccc(C(=O)OC)c1`, the Potency result in [1], in [4], in [7], in [11], in [12] and in test [13] was “inactive” throughout. The Potency result in [14], in [16] and in test [17] was “inactive” in each case. In addition, in test [2], the max response was 2.68% (inactive) and 4.11% (inactive). In addition, the Potency entry in [3] is “inactive and 38.9 µM (active)”; in test [5], “inactive and 38.9 µM (active)”; in [6] it was “inactive and 24.5 µM (active)”; in [8] it was “inactive and 38.9 µM (active)”; in test [9], “inactive and 24.5 µM (active)”; in test [10] it was “inactive and 43.6 µM (active)”. For the same compound, in test [15], the Potency entry is “inactive and 43.6 µM (active)”.

As for `CC(=O)CC(C)=O`, the Potency entry in [1], in test [18], in [4], in [5], in [6] and in test [7] was “inactive” throughout. Besides, the Potency result in test [8], in test [9], in test [10], in test [11], in [12] and in [13] was “inactive” each time. Also, the Potency result in test [19], in [14], in test [16] and in [17] was “inactive” in each case. Further, in test [2], the max response was -5.33% (inactive).

As for `CCCCC(CC)COC(=O)CC(C(=O)OCC(CC)CCCC)S(=O)(=O)O` (configuration not stated), the Potency entry in test [1], in [4], in [7], in test [20], in [11] and in test [14] was “inactive” in each case. For the same compound, the Potency result in test [16] and in test [17] was “inactive” each time. Further, the Potency in [18] is 21.9 µM (active); in test [3], 33.4 µM (active) and 38.9 µM (active); in [5], 42 µM (active) and 38.9 µM (active); in [6], 42 µM (active) and 43.6 µM (active); in [8], 21.9 µM (active); in test [9], 42 µM (active) and 43.6 µM (active). The Potency in test [10] is 13.8 µM (active).

For the compound `CN(C)c1ccc(C(=C2C=CC(=[N+](C)C)C=C2)c2ccccc2)cc1`, the Potency is 17.4 µM (active) and 21.3 µM (active) and 19 µM (active) in test [1]; 1.34 µM (active) [middle of 4 runs] in [2]; 19.5 µM (active) [middle of 4 runs] in test [18]; 7.56 µM (active) [middle of 4 runs] in [4]; 6.74 µM (active) [middle of 4 runs] in test [5]; 15.1 µM (active) [middle of 4 runs] in test [8]. Moreover, the Potency is 10.7 µM (active) [middle of 4 runs] in [11]; 2.39 µM (active) [middle of 4 runs] in test [12]; 13.8 µM (active) and 10.7 µM (active) and 13.4 µM (active) in test [13]; 21.9 µM (active) and 8.49 µM (active) in test [15]; 30.6 µM (active) and 15 µM (active) in test [16]. Further, the Potency entry in test [7], in test [20], in [10] and in [14] was “inactive” throughout.

On to `Clc1ccc2c(c1)C(N1CCNCC1)=Nc1ccccc1O2`, for which the Potency result in test [1], in test [7], in test [20], in test [10], in test [13] and in [15] was “inactive” in each case. Further, in [16], the Potency result was “inactive”. In addition, the Potency was 43.6 µM (active) and 23.9 µM (active) in test [2]; 54.9 µM (active) in test [3]; 54.9 µM (active) in test [4]; 54.9 µM (active) and 26.8 µM (active) in test [5]; 49 µM (active) and 26.8 µM (active) in [6]; 49 µM (active) and 26.8 µM (active) in test [9]. In addition, the Potency in test [12] was 43.6 µM (active) and 26.8 µM (active).

For `CC(C)(C)c1cc(C(C)(C)C)c(O)c(C(C)(C)C)c1`, the Potency result in test [1], in test [4], in test [7], in [10], in test [11] and in [12] was “inactive” throughout. Besides, the Potency result in [13], in [14] and in [17] was “inactive” throughout. Besides, the max response in test [2] was -7.81% (inactive). The Potency in [18] is 54.9 µM (active) and 38.9 µM (active); in test [5], 54.9 µM (active); in [6], 49 µM (active); in test [8] it was 54.9 µM (active) and 34.7 µM (active).
